Data published in PubChem BioAssay AID620 (Sanford-Burnham Center for Chemical Genomics, 2007).
In all, about 87,000 compounds went through this assay and about 360 (0.41%) were called active. No stated cut-off is given here; in the data, active means cytotoxicity above about 50%; inactive means the rest. The full list was thinned out, with actives kept by preference.

Experiment: HT1080 cell viability loss – fluorescence readout (AID 620);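 further: cells exposed to compound overnight then 4 h with Alamar Blue; 0% = vehicle DMSO and 100% = killing control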
Conditions: at 10 µM, active compounds read high

| SMILES | cytotoxicity |
| --- | --- |
| COc1cccc(C(=O)NCC(=O)N2CCC(C)CC2)c1 | 7.2% (inactive) |
| COc1ccc(CCn2nnnc2C(C(C)C)N2CCC(C(N)=O)CC2)cc1OC (stereo not given) | 6% (inactive) |
| OC(CCCCN1CCCCC1)c1ccccc1 (stereo not given) | -4.7% (inactive) |
| COC(=O)Nc1nc2ccc(C(=O)c3ccccc3)cc2[nH]1 | 61.1% (active) |
| CCOC(=O)Cn1nc(-c2ccc(Cl)cc2)ccc1=O | -5% (inactive) |
| Cc1ccc(Oc2cc(-n3nc(C)cc3C)ncn2)cc1 | -3.6% (inactive) |
| CCN(CC)Cc1c(-c2ccccc2)[nH]c2ccc(C)cc2c1=O | 5.1% (inactive) |
| CC(=O)N1[C@H](Cc2ccccc2)C=C[C@]1(C)C(=O)O | 6.6% (inactive) |
| COc1ccc(C(=O)c2ccc(OC)c(N)c2)cc1N | 53.8% (active) |
| CCOc1ccccc1NC(=O)CN(c1cc(C)cc(C)c1)S(=O)(=O)c1c(C)noc1C | -7.8% (inactive) |
| COc1cc(C(=O)N2CCN(c3cccc(C)c3C)CC2)cc(OC)c1OC | 62.4% (active) |
| CCCCS(=O)(=O)/C=C/[C@H]1[C@H](S(=O)(=O)CCCC)[C@H]2C=C[C@@H]1C2 | 0.3% (inactive) |
| CCOCCCNC(=O)C1CCN(S(=O)(=O)N2CCCCC2)CC1 | 1.1% (inactive) |
| CCOc1ccc(NC(=O)Cn2nnc(C(=O)NCc3ccco3)c2N)cc1 | 11.4% (inactive) |
| CCCc1cc(=O)[nH]c(SCC(=O)C(C)(C)C)n1 | -8.7% (inactive) |
| COc1ccc(NS(=O)(=O)c2cc(C(=O)O)ccc2C)cc1 | -2.1% (inactive) |
| Cc1cc(-n2c(C)cc(C(=O)COc3ccc4ccc(=O)oc4c3)c2C)no1 | 7.7% (inactive) |
| COc1ccc(NC(=O)c2nc3nccc(C)n3n2)cn1 | 10.5% (inactive) |
| O=C(O)CSc1cccc2cccc(C(=O)O)c12 | 3.5% (inactive) |
| CCSc1nnc(NC(=O)CSc2nccn2-c2cccc(C)c2C)s1 | -8.3% (inactive) |
| O=C(Nc1ccc(N2CCOCC2)c(Cl)c1)c1cccc(F)c1 | 22.9% (inactive) |
| CC(C)(C)N(Cc1ccccc1)C(=O)c1ccc2c(c1)OCCO2 | -6.6% (inactive) |
| O=C(N1CCN(c2ccccn2)CC1)N1c2ccccc2Sc2ccccc21 | 59.7% (active) |
| Cc1ccc(Nc2cc(C)nn2-c2nc(C)cc(=O)[nH]2)cc1 | 65.9% (active) |
| CCOc1ccc(Nc2cc(C)nc(N3CCOCC3)n2)cc1 | -0.6% (inactive) |

| SMILES | cytotoxicity |
| --- | --- |
| O=C(c1ccc2c3c(cccc13)CC2)N1CCOCC1 | -18.7% (inactive) |
| CCOc1cc(N2CCOCC2)c(OCC)cc1NS(=O)(=O)c1ccc(Cl)s1 | 51.9% (active) |
| COc1cc(C2C(C#N)=C(C)NC3=C2C(=O)CC(C)(C)C3)cc(OC)c1O (stereo not given) | -2.1% (inactive) |
| Cc1nc2ccc(C(=O)c3ccccc3)cc2[nH]1 | -6.6% (inactive) |
| CCOC(=O)/C(=C\c1cccnc1)C(=O)c1cc(C(C)=O)c(Nc2ccccc2)s1 | 75.6% (active) |
| COc1ccc(C2CC(=O)c3c(C)nc(N4CCN(Cc5ccccc5)CC4)nc3C2)cc1OC (stereo not given) | -20.1% (inactive) |
| CCOc1ccc(NC(=O)CSc2nnc(C)n2CC2CCCO2)cc1 (stereo not given) | -2.7% (inactive) |
| Cc1cc(C)c(S(=O)(=O)NCC2CCC(C(=O)NCCCN3CCOCC3)CC2)c(C)c1 (stereo not given) | 2.9% (inactive) |
| CCOc1ccccc1NS(=O)(=O)c1ccc(Br)s1 | 20.7% (inactive) |
| O=C(COc1ccc(S(=O)(=O)Nc2ccccc2)cc1)N1CCOCC1 | -4.7% (inactive) |
| COc1cccc(C2C(C(N)=O)=C(C)Nc3nc(CCCO)nn32)c1OC (stereo not given) | 1% (inactive) |
| Cc1ccc(NC(=O)c2oc3c(c2C)C(=O)CC(C)(C)C3)cc1 | -0.8% (inactive) |
| O=C(O)CCn1c(=O)c2ccccc2c2ccccc2c1=O | 2% (inactive) |
| C=CCNC(=O)C12CC3(C)CC(C)(CC(C)(C3)C1)C2 | -24.6% (inactive) |
| CCN1CCN(c2ncc3c(n2)CC(c2cc(OC)c(OC)c(OC)c2)CC3=O)CC1 (stereo not given) | 51.1% (active) |
| COc1ccc(N(CC(=O)Nc2cc(Cl)ccc2OC)S(=O)(=O)c2c(C)noc2C)cc1 | 53.8% (active) |
| O=S(=O)(c1ccc(Oc2ccc(S(=O)(=O)N3CCOCC3)cc2)cc1)N1CCOCC1 | -8.2% (inactive) |
| CSc1nc(-c2ccccc2)nc2[nH]ccc(=O)c12 | 8.6% (inactive) |
| CC(CN1c2ccccc2Sc2ccccc21)N(C)C (stereo not given) | 11.7% (inactive) |
| Cc1cc(NC(=O)C2CC(=O)OC2c2ccccc2)no1 (stereo not given) | 10.6% (inactive) |
| CC(=O)n1nc(-c2ccccc2)nc1NCc1ccc(F)cc1 | -1.3% (inactive) |
| Cc1cccc(-n2nnnc2SCC(=O)NCCN2C(=O)CSC2=O)c1 | -3.3% (inactive) |
| O=C1CC(c2cccs2)c2cc3c(cc2N1)OCO3 (stereo not given) | 13.7% (inactive) |
| COc1cc(C(=O)Nc2nnc(CC(=O)N3CCOCC3)s2)cc(OC)c1OC | -1% (inactive) |
| CC1=CC(C)(C)N(S(=O)(=O)c2ccc(F)cc2)c2ccc(C)cc21 | 61% (active) |
